# Results from PubChem BioAssay AID868 (SRMLSC, 2007).
# Among all 190,000 compounds or so, about 3,500 (1.8%) were called active. Many of the other results were omitted from the sample, so actives are more common in it than they were. A number with no mark means an inactive call.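 How the source made its calls: active means inhibition above a set limit, 3 SD over mean compound inhibition (cut at about 8.4% in these data); inactive means the rest.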
# Assay: RAM signaling blockers in budding yeast – dse1pr::URA3 reporter, 5-FOA selection, primary screen (AID 868);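 further: 0% = DMSO-only wells with no growth and 100% = 10 µM 1-NA-PP1 full growth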
# Conditions: S. cerevisiae dse1pr::URA3 reporter, 5-FOA growth OD615, 2 d; at 50 µM; stronger effect = higher value; analog-sensitive cbk1-as2 kinase mutant strain
row,SMILES,inhibition
1,CC(C)Cc1nn2c(=O)cc(O)nc2s1,1.5%
2,Cc1ccc(NC2=C(Cl)C(=O)OC2OC(=O)c2ccccc2C)cc1 (stereo unspecified),12.9% (active)
3,CCCNC(=O)OC[C@H]1O[C@H](CCO/N=C/[C@@H](NS(=O)(=O)c2ccc(C)cc2)[C@H](C)/C=C/CC(=O)OC)C=C[C@@H]1Oc1ccc(OC)cc1,14.8% (active)
4,Cn1c(N)c(C(=O)COC(=O)c2ccccc2NCc2ccco2)c(=O)n(C)c1=O,1.05%
5,O=C(CCCN1C(=O)/C(=C\c2ccco2)SC1=S)Nc1cccc2ccccc12,4.94%
6,O=C(O)C1CC=C(Cl)CC1C(=O)NCc1ccccc1 (stereo unspecified),1.08%
7,COc1cccc(-n2c(=S)sc3c(=O)n(-c4ccccc4OC)c(SCC4OCCO4)nc32)c1,7.01%
8,COc1ccc2c(c1)CCc1c(C(=O)Nc3c(C)n(C)n(-c4ccccc4)c3=O)noc1-2,3.23%
9,CCn1c(SCC(=O)N/N=C/C=C/c2ccccc2[N+](=O)[O-])nnc1-c1ccccc1,0.99%
10,O=C(CSc1nc(-c2ccco2)cc(C(F)(F)F)n1)NCc1cccs1,5.13%
11,Nc1ccc(-c2nnc(-c3ccc(-c4ccccc4)cc3)o2)cc1,6.59%
12,COc1ccc2oc(-c3cccc(NC(=O)CSc4ccc(Cl)cc4)c3)nc2c1,10.3% (active)
13,O=C(COC(=O)/C(=C/c1cccs1)c1cccs1)NCc1ccccc1Cl,14% (active)
14,O=C(NCc1ccccc1)C1CCCN(c2nc3ccsc3c(=O)s2)C1 (stereo unspecified),3.39%
15,C/C(=N\Nc1nc(N2CCOCC2)nc(N2CCOCC2)n1)c1ccc([N+](=O)[O-])cc1,1.78%
16,COCC(C)n1c(C)cc(C(=O)COc2ccc(C)nc2[N+](=O)[O-])c1C (stereo unspecified),1.49%
17,Cc1ccc(-c2csc(NC(=O)c3cccs3)n2)cc1,3.07%
18,COC(=O)c1ccccc1NC(=O)Cn1nc(C(F)(F)F)c2c1CCC2,5.65%
19,Nc1nc(-c2sc3nc4c(cc3c2N)CCCC4)nc(N2CCOCC2)n1,5.88%
20,Cc1ccc(-c2noc(CSc3nnc(-c4ccncc4)n3-c3ccc(F)cc3)n2)cc1,2.42%
21,CCC(C(=O)OCC(=O)Nc1ccc(C(=O)Nc2ccc(OC)cc2)cc1)c1ccccc1 (stereo unspecified),4.72%
22,N/C(=N\OC(=O)COc1ccc([N+](=O)[O-])cc1)c1ccc(Br)cc1,2.29%
23,CC(C)Oc1ccccc1C(=O)NC(CO)C(=O)O (stereo unspecified),1.42%
24,Cc1cccc(N2CCN(C(=O)c3cnn4c(C(F)F)cc(-c5ccccc5)nc34)CC2)c1C,12.1% (active)

row,SMILES,inhibition
1,CCCSc1nc2c(c(=O)n(C)c(=O)n2C)n1Cc1ccc(C)cc1,8.43% (active)
2,O=C(c1cc2sccc2n1Cc1ccc(F)cc1)N1CCc2ccccc21,2.22%
3,CSCC(=O)N1CCCC(C(=O)c2cc(F)ccc2F)C1 (stereo unspecified),0.37%
4,C/C(=N\NC(=O)c1cccnc1)c1ccc(-n2ccnc2)cc1,2.36%
5,C=CCOC(=O)C1=C(C)OC(N)=C(C#N)C1c1ccc(F)cc1 (stereo unspecified),1.6%
6,CC1CCN(C(=S)c2ccc(-c3ccc(Cl)cc3Cl)o2)CC1,15.1% (active)
7,Cc1ccc(NC(=O)c2csc3c2CCCC3)cc1,0.75%
8,COCCNC(=O)C(c1ccc(O)cc1)N(C(=O)CCC(=O)Nc1nccs1)c1ccc(C)cc1 (stereo unspecified),0.98%
9,CCOC(=O)C(C)n1nc(-c2ccccc2)c2ccccc2c1=O (stereo unspecified),0.13%
10,CC12CN(NC(=O)c3ccc(Cl)cc3)C3(C#N)CC1CCC23C (stereo unspecified),-0.13%
11,CC1CCN(C2=NC(=O)/C(=C/c3cn[nH]c3-c3ccccc3)S2)CC1,9.65% (active)
12,COc1ccc(-c2nnc(SC(C)C#N)o2)cc1 (stereo unspecified),-0.45%
13,CN(C)S(=O)(=O)c1cccc(NC(=O)COC(=O)c2cc(=O)[nH]c(=O)[nH]2)c1,0.97%
14,Cc1cccc(C(=O)N2CCC(c3nc4ccccc4s3)CC2)c1,0.14%
15,CCSc1nnc(-c2cc3c(s2)-c2ccccc2CC3)o1,2.39%
16,Cc1cccc(-n2cnc(C(=O)NNC(=S)Nc3ccccc3)c2)n1,1.6%
17,C=CCc1ccccc1OCC(=O)N/N=C/c1ccccc1OCC,12.4% (active)
18,CSc1ncccc1C(=O)Nc1nc2ccc(F)cc2s1,2.36%
19,Cc1csc(NC(=O)c2ccc(-c3ccc(Cl)cc3Cl)o2)n1,0.54%
20,CC(C)c1cc(NCc2ccccn2)n2c(nc3ccccc32)c1C#N,-0.26%
21,CCCCC(=O)Nc1cc(C)c2c(=O)oc3ccccc3c2n1,7.85%
22,CCOC(=O)c1c(C)nc2c(c1C)c(=O)oc1ccccc12,18.6% (active)
23,CC(NC(=O)COC(=O)C1CCN(S(=O)(=O)c2ccccc2C(F)(F)F)CC1)c1ccccc1 (stereo unspecified),8.48% (active)
24,Cc1ccc(C(=O)c2c(NC(=O)c3ccccc3)sc(C)c2C)cc1,12.9% (active)

row,SMILES,inhibition
1,COc1ccc(CCN=C2SCC(=O)N2Cc2ccccc2)cc1OC,0.24%
2,Cc1nn(-c2ccccc2)c(C)c1NC(=O)CCl,3.63%
3,S=C(NCc1ccc(Cl)cc1)NC1CCCCC1,10.9% (active)
4,O=C(CSc1ccc(-c2ccccc2)nn1)NCC1CCCO1 (stereo unspecified),2.21%
5,COC(=O)c1nc(NC(=O)c2ccc(C(C)(C)C)cc2)n[nH]1,-0.27%
6,CCCCNC(=O)c1c[nH]c2ccc(S(=O)(=O)Nc3ccc(OCC)cc3)cc2c1=O,5.33%
7,Cc1cccc(C2=N/C(=C/c3cccs3)C(=O)O2)c1,4.44%
8,CCN(CC)c1nc(-c2ccccc2)cc(C(F)(F)F)c1C#N,10.8% (active)
9,COc1cccc(NC(=O)c2ccc3c(SCC(=O)O)c4c(nc3c2)CCCC4)c1,6.04%
10,Cc1noc(C)c1COc1ccc2ccc(=O)oc2c1,0.12%
11,CCN(CCn1cccn1)Cc1nc(-c2ccc(C(=O)OC)cc2)no1,0.13%
12,O=C(C1=C[C@H](c2ccc(C(F)(F)F)cc2)C[C@H](OCc2ccc(CO)cc2)O1)N1CCN(Cc2ccccc2)CC1,2.29%
13,COc1ccc2cc(CCl)c(Cl)nc2c1,0.27%
14,COc1cccc(C2CC(c3ccccc3)=NN2S(=O)(=O)c2ccccc2)c1OC (stereo unspecified),2.56%
15,Cc1ccc(C(=O)/C=C/Nc2ccc(S(=O)(=O)Nc3onc(C)c3C)cc2)cc1,11% (active)
16,COc1cc(C(=S)N2CCOCC2)cc(OC)c1OC(=O)c1cc([N+](=O)[O-])c(C)c([N+](=O)[O-])c1,3.68%
17,COc1ccc(CC(=O)Nc2c3c(nn2-c2cccc(Cl)c2)CS(=O)C3)cc1 (stereo unspecified),2.33%
18,Cc1c(Nc2cc(N3CCCC(C)C3)c3nonc3c2[N+](=O)[O-])c(=O)n(-c2ccccc2)n1C (stereo unspecified),8.7% (active)
19,Cc1cc(NC(=O)COC(=O)COc2ccc(Cl)cc2C)c([N+](=O)[O-])cc1C,10.1% (active)
20,C/C=C(\C)C(=O)NCCN1C2=NC[C@H](Cc3ccc(O)cc3)N2C[C@@H]1Cc1ccc(OC)cc1,-1.63%
21,N#C/C(=C(/O)COc1cccc2ccccc12)c1nc2ccccc2[nH]1,2.62%
22,CC1CCN(S(=O)(=O)c2ccc(S(=O)(=O)NCc3cccnc3)cc2)CC1,0.4%
23,CC(=O)NC1(c2ccc(F)cc2)CCN(C(=O)c2c(F)cccc2F)CC1,-0.25%
24,Cc1ccc(NC(=O)COc2ccc(-n3ccnc3)cc2)cc1Cl,19.6% (active)

row,SMILES,inhibition
1,COc1cccc(NC(=S)NCc2ccccn2)c1,2.63%
2,O=S(=O)(c1ccc2c(c1)OCCO2)N1CCc2ccccc21,2.45%
3,S=c1[nH]nc(CSCc2ccc(Cl)cc2Cl)n1-c1ccccc1,4.95%
4,CCOC(=O)c1sc2nc(CSc3ccccc3)[nH]c(=O)c2c1C,2.26%
5,O=C1c2ccccc2C(=O)N1CCC(O)C[N+](=O)[O-] (stereo unspecified),1.77%
6,O=C(c1cccc2ccccc12)N1CCN(c2ccccc2F)CC1,-0.35%
7,CCc1c(C)sc(NC(=O)/C=C/c2ccc3c(c2)OCO3)c1C(=O)OC,2.35%
8,CN1CCNC(=O)C1CC(=O)N1CC=C(c2ccc(F)cc2)CC1 (stereo unspecified),-0.5%
9,O=C(NCCCNc1ccc([N+](=O)[O-])cc1Cl)c1ccccc1F,1.43%
10,O=C(CN1CCN(C/C=C/c2ccccc2)CC1)Nc1ccc(F)cc1F,0.69%
11,COc1ccc(OCCCn2cccc2/C=C2/C(=N)N3OC(C)=CC3=NC2=O)cc1,12.5% (active)
12,COc1ccc(/C=C2\SC(=S)N(CC(=O)NNC(=O)c3ccncc3)C2=O)cc1,4.19%
13,Cc1cc(C)c(NC(=S)N2CCCC2C(=O)O)c(C)c1 (stereo unspecified),-0.25%
14,CC(O)C(NS(=O)(=O)c1ccc(Cl)cc1)C(=O)OCc1cc([N+](=O)[O-])cc2c1OCOC2 (stereo unspecified),14.1% (active)
15,CC(=O)Nc1cccc(Oc2cc(C#N)c(C#N)cc2N2CCOCC2)c1,0.91%
16,Cc1ccc(CN2CCC(N3CCC(C(=O)NCC4CCCO4)CC3)CC2)o1 (stereo unspecified),1.95%
17,COc1ccc(NS(=O)(=O)c2ccc(NC(C)=O)cc2)cc1OC,1.03%
18,CCOc1c(Cl)cc(/C=N/O)cc1OC,2.16%
19,CCC(=O)Nc1sc(C(=O)Nc2ccccc2)c(C)c1C(=O)OC,-0.53%
20,CCOC(=O)C1(Cc2cccc(OC)c2)CCCN(S(=O)(=O)c2cccnc2)C1 (stereo unspecified),0.14%
21,CSc1ccccc1-c1nnc(-c2ccc(Cl)cc2)o1,15.5% (active)
22,Cc1ccc(COc2ccc(/C=N/NC(=O)CN3CCCCC3)cc2)cc1,0.5%
23,O=C(N/N=C\c1ccc(-c2ccc(Cl)c(Cl)c2)o1)C(=O)N1CCCC1,8.47% (active)
24,COc1ccc2c(c1)CCc1c(C(=O)N3CCCC3)noc1-2,2.15%
